The results in this text go back to the antibiotic and cytotoxicity screens of Wong et al. (2023).

Molecules are shown by their SMILES. About 3,300 (8.5%) of roughly 39,000 compounds were called active. The sample holds actives, similar compounds and a random draw of the others, so the mix is not that of the screen.

This assay has as its system HepG2. Description: cytotoxicity call (relative viability < 0.9). As to conditions: 10 µM.
In the case of `CC(C)CCN1CCn2c(CO)nnc2C1`, the cytotoxicity call was “inactive”.
In the case of `C[C@H]1CCCCO[C@H](CN(C)C(=O)NC2CCCCC2)[C@@H](C)CN([C@@H](C)CO)C(=O)c2cc(NC(=O)c3ccncc3)ccc2O1` it was “inactive”.
The value for `C[C@H]1CCCCO[C@H](CN(C)S(=O)(=O)c2ccc(Cl)cc2)[C@@H](C)CN([C@@H](C)CO)C(=O)c2cc(NS(=O)(=O)c3cccs3)ccc2O1` was “inactive”; that for `COC1=CC(C)C2CC3OC(=O)CC4C(C)=C(OC)C(=O)C(C2(C)C1=O)C34C` (configuration not stated) was “inactive”; that for `C[C@H]1CN([C@@H](C)CO)C(=O)Cc2cc(N(C)C)ccc2O[C@H]1CN(C)S(=O)(=O)c1ccc(F)cc1` was “inactive”.
On to `CCc1nc(N)nc(N)c1-c1ccc(Cl)cc1`, for which the cytotoxicity call is “active”.
The value for `Cc1ccc(S(=O)(=O)Nc2cccc3c2O[C@H](CN(C)Cc2ccc(Oc4ccccc4)cc2)[C@@H](C)CN([C@H](C)CO)C3=O)cc1` was “inactive”; that for `CN(C[C@@H](O)CN)S(=O)(=O)c1ccccc1` was “inactive”.
In the case of `C[C@H]1CN([C@@H](C)CO)C(=O)Cc2cc(NC(=O)CCCCCC(=O)Nc3ccccc3N)ccc2O[C@H]1CN(C)Cc1ccc(-c2ccccc2)cc1` it was “active”.
As for `CC(C)NC(=O)N(C)C[C@H]1OCCCC[C@H](C)Oc2ccc(NS(=O)(=O)c3cn(C)cn3)cc2C(=O)N([C@@H](C)CO)C[C@@H]1C`, the cytotoxicity call was “inactive”.
`C[C@@H]1CN([C@H](C)CO)C(=O)Cc2cc(NC(=O)Cn3cnnn3)ccc2O[C@@H]1CN(C)Cc1ccc(C(=O)Nc2ccccc2N)cc1`: the cytotoxicity call was “inactive”.
For `CCCN(C)C[C@@H]1OCCCC[C@@H](C)Oc2ccc(NC(=O)Nc3ccc(F)cc3)cc2C(=O)N([C@H](C)CO)C[C@@H]1C`, the cytotoxicity call is “inactive”.
The value for `C[C@H](CO)N1C[C@H](C)[C@H](CN(C)S(C)(=O)=O)Oc2ccc(NC(=O)CCN3CCOCC3)cc2CC1=O` was “inactive”; that for `Cc1ccc(C(C)C)c(O)c1` was “inactive”; that for `Cc1nc(CSCc2ccc(Cl)cc2Cl)cs1` was “inactive”.
In the case of `O=C(O)C[C@@H]1CC[C@H]2[C@@H](COC[C@@H](O)CN2S(=O)(=O)c2ccc(F)cc2)O1` it was “inactive”; in that of `COc1ccc(S(=O)(=O)Nc2ccc3c(c2)CC(=O)N([C@H](C)CO)C[C@@H](C)[C@H](CN(C)S(=O)(=O)c2ccc(C)cc2)O3)cc1`, “inactive”.
The value for `COCCOC(=O)N1C(=O)[C@@]2(c3cc(C#CCC(C(=O)OC)C(=O)OC)ccc31)[C@H](C(=O)N1CCCCCCC1)[C@H]1C(=O)O[C@H](c3ccccc3)[C@H](c3ccccc3)N1[C@@H]2c1ccc(O)cc1` was “active”.
For the compound `C[C@H](CO)N1C[C@H](C)[C@@H](CN(C)S(=O)(=O)c2ccc(F)cc2)Oc2ccc(NS(C)(=O)=O)cc2C1=O`, the cytotoxicity call was “inactive”.
The value for `C[C@@H]1CCCCO[C@@H](CN(C)C(=O)Nc2cccc3ccccc23)[C@@H](C)CN([C@H](C)CO)C(=O)c2cc(NC(=O)CCC(F)(F)F)ccc2O1` was “inactive”; that for `CC(C)NC(=O)Nc1ccc2c(c1)CC(=O)N([C@H](C)CO)C[C@H](C)[C@H](CN(C)S(=O)(=O)c1ccc(F)cc1)O2` was “inactive”; that for `CCCNC(=O)N[C@H]1C=C[C@H](CC(=O)N2CCN(C)CC2)O[C@H]1CO` was “inactive”.
In the case of `NCC[C@H]1CC[C@H](NC(=O)C2CCCCC2)[C@@H](CO)O1` it was “inactive”; in that of `CCCC(=O)Nc1ccc2c(c1)C(=O)N(C)C[C@H](OC)[C@H](C)CN(Cc1ccc(-c3ccccn3)cc1)[C@@H](C)CO2`, “inactive”.
The value for `C[C@@H]1CN([C@H](C)CO)C(=O)c2cc(NC(=O)CCC(F)(F)F)ccc2O[C@@H](C)CCCCO[C@@H]1CN(C)Cc1ccncc1` was “inactive”.
For `C[C@@H]1CN([C@H](C)CO)C(=O)c2cccc(NC(=O)NC3CCCCC3)c2O[C@@H]1CN(C)Cc1ccc(Cl)c(Cl)c1`, the cytotoxicity call was “inactive”.
In the case of `C[C@@H]1CN([C@@H](C)CO)C(=O)Cc2cc(NC(=O)Nc3ccc(C(F)(F)F)cc3)ccc2O[C@H]1CN(C)CC1CCCCC1` it was “active”; in that of `Cc1ccc(S(=O)(=O)Nc2ccc3c(c2)C(=O)N([C@H](C)CO)C[C@H](C)[C@H](CN(C)C(=O)Nc2ccc(C(F)(F)F)cc2)OCCCC[C@H](C)O3)cc1`, “active”.
Regarding `C=c1cc(C)ccc1=C1NN=C(NC(=O)CC)O1`, the cytotoxicity call was “inactive”.
On to `Nc1nc(Cl)nc2c1ncn2[C@@H]1O[C@H](CO)[C@@H](O)[C@H]1O`, for which the cytotoxicity call was “inactive”.
In the case of `C[C@@H]1CN([C@H](C)CO)S(=O)(=O)c2ccc(C#CC3CC3)cc2O[C@H]1CN(C)C(=O)C1CCCCC1` it was “inactive”; in that of `C[C@@H]1CN([C@@H](C)CO)C(=O)Cc2cc(NS(=O)(=O)c3ccc(F)cc3)ccc2O[C@H]1CN(C)CC1CC1`, “inactive”; in that of `C[C@H]1CN([C@@H](C)CO)C(=O)Cc2cc(NS(C)(=O)=O)ccc2O[C@@H]1CN(C)Cc1ccc(C(F)(F)F)cc1`, “inactive”.
In the case of `C[C@@H]1CCCCO[C@@H](CN(C)C(=O)c2ccncc2)[C@H](C)CN([C@H](C)CO)C(=O)c2cc(NC(=O)NC3CCCCC3)ccc2O1`, the cytotoxicity call is “inactive”.
In the case of `Cc1cn(Cc2ccccc2)c(=O)[nH]c1=O` it was “inactive”; in that of `O=C(NC1CC1)[C@@H]1c2ccccc2C(=O)N(Cc2cc(C(F)(F)F)cc(C(F)(F)F)c2)[C@H]1c1ccc(CO)cc1`, “inactive”; in that of `C[C@H]1CN([C@@H](C)CO)C(=O)Cc2cc(NC(=O)C3CC3)ccc2O[C@@H]1CN(C)S(=O)(=O)c1cccs1`, “inactive”.
As to `C[C@H]1CN([C@@H](C)CO)C(=O)c2cccc(NC(=O)Nc3ccc4c(c3)OCO4)c2O[C@@H]1CN(C)Cc1ccc(-c2ccccc2)cc1`, the cytotoxicity call is “inactive”.
In the case of `CC(C)[C@H](NC=O)C(=O)OC[C@H](O)[C@H](O)[C@H](O)[C@H](O)COC(=O)[C@H](NC=O)C(C)C` it was “inactive”; in that of `COc1ccc(CN(C)C[C@@H]2OCCCC[C@H](C)Oc3ccc(NS(=O)(=O)c4cccs4)cc3C(=O)N([C@H](C)CO)C[C@@H]2C)cc1`, “inactive”.
In the case of `CC(=O)N1[C@@H](CO)[C@H](c2ccccc2)C12CN(C(=O)CN1CCOCC1)C2` it was “inactive”.
In the case of `C[C@H]1CCCCO[C@H](CN(C)C(=O)NC2CCCCC2)[C@@H](C)CN([C@@H](C)CO)C(=O)c2cc(NC(=O)NC3CCCCC3)ccc2O1` it was “inactive”; in that of `C[C@@H]1CN([C@H](C)CO)C(=O)Cc2cc(NS(=O)(=O)c3cn(C)cn3)ccc2O[C@@H]1CN(C)CC1CC1`, “inactive”.
Turning to `C[C@@H]1CCCCO[C@H](CN(C)S(=O)(=O)c2ccc(F)cc2)[C@@H](C)CN([C@@H](C)CO)C(=O)c2cc(NC(=O)C3CCCCC3)ccc2O1`, the cytotoxicity call is “inactive”.
As for `C[C@H]1CCCCO[C@@H](CN(C)Cc2ccc3c(c2)OCO3)[C@@H](C)CN([C@@H](C)CO)C(=O)c2cc(NS(=O)(=O)c3ccccc3)ccc2O1`, the cytotoxicity call is “inactive”.
`CC(=O)O[C@H]1CC[C@]2(C)[C@H]3CC[C@@]4(C)[C@H](c5ccoc5)OC(=O)[C@H]5O[C@]54[C@]3(C)[C@H](OC(C)=O)C[C@H]2C1(C)C`: the cytotoxicity call was “inactive”.
In the case of `C[C@H]1CCCCO[C@@H](CN(C)CC2CCCCC2)[C@@H](C)CN([C@@H](C)CO)C(=O)c2cc(NS(=O)(=O)c3ccc(Cl)cc3)ccc2O1` it was “inactive”; in that of `C[C@@H]1CN([C@@H](C)CO)C(=O)c2cc(NC(=O)Nc3ccc(C(F)(F)F)cc3)ccc2O[C@@H](C)CCCCO[C@H]1CN(C)S(=O)(=O)c1ccc(F)cc1`, “inactive”; in that of `C[C@H](CO)N1C[C@H](C)[C@H](CN(C)S(=O)(=O)c2ccc(Cl)cc2)Oc2c(NC(=O)c3ccc(-c4nccs4)cc3)cccc2C1=O`, “active”.
As to `C[C@@H]1CCCCO[C@@H](CN(C)CC2CCCCC2)[C@@H](C)CN([C@H](C)CO)C(=O)c2cc(NC(=O)Nc3ccc(C(F)(F)F)cc3)ccc2O1`, the cytotoxicity call is “active”.
Turning to `C[C@H]1CN([C@@H](C)CO)C(=O)c2c(c3ccccc3n2C)-c2ccccc2CO[C@H]1CN(C)S(=O)(=O)c1ccc(Cl)cc1`, the cytotoxicity call is “active”.
As for `COc1ccc(NC(=O)Nc2cccc3c2O[C@H](CN(C)Cc2ccc(Oc4ccccc4)cc2)[C@H](C)CN([C@@H](C)CO)C3=O)cc1`, the cytotoxicity call is “inactive”.
In the case of `C[C@@H]1CN([C@H](C)CO)C(=O)c2cc(/C=C/c3ccccc3)cnc2O[C@@H]1CN(C)C(=O)Nc1ccc(C(F)(F)F)cc1` it was “active”; in that of `NC(=NC(=O)N1CCOCC1)c1ccccc1`, “inactive”; in that of `O=C(CN1CCOCC1)NCC[C@@H]1CC[C@@H](NC(=O)c2ccc3c(c2)OCO3)[C@H](CO)O1`, “inactive”.
For `CC(=O)NCCCC[C@@H]1NC(=O)[C@H]2C[C@@H](C(=O)NCCCC[N+](C)(C)C)[C@@H](c3cccc(OCCO)c3)N2C1=O`, the cytotoxicity call is “inactive”.
The value for `O=C(C[C@H]1CC[C@@H]2[C@H](COC[C@H](O)CN2S(=O)(=O)c2cccc(F)c2)O1)NCc1ccncn1` was “inactive”; that for `CCn1cc(C(=O)O)c(=O)c2ccc(C)nc21` was “inactive”; that for `C[C@H](CO)N1C[C@H](C)[C@@H](CN(C)C(=O)c2cnccn2)Oc2ncc(/C=C/c3ccccc3)cc2C1=O` was “inactive”.
The value for `C[C@@H]1CCCCO[C@H](CN(C)C(=O)Nc2ccccc2)[C@@H](C)CN([C@H](C)CO)C(=O)c2cc(NS(=O)(=O)c3ccc(Cl)cc3)ccc2O1` was “inactive”.
The value for `CC(C)NC(=O)N(C)C[C@@H]1Oc2c(NC(=O)C3CCOCC3)cccc2C(=O)N([C@@H](C)CO)C[C@@H]1C` was “inactive”; that for `C[C@@H]1CN([C@H](C)CO)C(=O)c2cccc(NS(C)(=O)=O)c2O[C@@H]1CN(C)Cc1ccc(C(=O)Nc2ccccc2N)cc1` was “inactive”.
